Assay outcomes from PubChem.
GSH fluor: compound fluoresces at 488/530 nm on GSH beads | GSH beads flow cytometry, compound fluorescence 488/530 nm; stronger effect = higher value | fluorescence (KMESF) at 10 µM | 190,000 tested, 0.25% active | AID 1776; in the data active = fluorescence above about 89;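 also: glutathione beads carrying GST-tagged Bcl family fusion proteins plus one bare bead set; values are compound well signal with DMSO vehicle wells as background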
Avidin fluor: avidin bead compound fluorescence profile; Avidin beads, compound fluorescence 488/530 nm, flow cytometry; stronger effect = higher value; 220,000 tested, 0.38% active; fluorescence (KMESF) at 10 µM; in the data active = fluorescence above about 47
RGS7-Gao reg: regulators of human RGS7-Galphao interaction. Multiplexed bead flow cytometry, RGS7-Galphao binding; actives lie on both sides. binding response (% of control), % at 10 µM. 220,000 tested, 0.35% active. AID 1439; in the data active = binding response below about 49% or above about 150%; inconclusive = no clear call, values can overlap the other calls; inactive = in between;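 also: fluorescent Galphao held in activated GDP-AlF4 state binding bead-coupled RGS7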
Target sequence (P09471 whole entry, looked up): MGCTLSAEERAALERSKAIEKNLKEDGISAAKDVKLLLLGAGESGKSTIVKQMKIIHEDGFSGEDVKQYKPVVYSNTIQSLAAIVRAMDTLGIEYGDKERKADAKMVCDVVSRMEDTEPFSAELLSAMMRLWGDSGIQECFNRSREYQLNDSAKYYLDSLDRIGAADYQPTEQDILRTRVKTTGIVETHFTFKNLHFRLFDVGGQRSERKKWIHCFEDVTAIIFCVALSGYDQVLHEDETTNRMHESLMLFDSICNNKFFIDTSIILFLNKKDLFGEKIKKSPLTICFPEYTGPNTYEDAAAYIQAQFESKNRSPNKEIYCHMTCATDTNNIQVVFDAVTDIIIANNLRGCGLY
RGS4-Gao reg: human RGS4-Galphao interaction regulation. binding response (% of control), % at 10 µM. Multiplexed bead flow cytometry, RGS4-Galphao binding; actives lie on both sides. 220,000 tested, 0.33% active. P09471; in the data active = binding response below about 49% or above about 150%; inactive = in between;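 also: fluorescent Galphao activated with aluminum fluoride binding bead-coupled RGS4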
RGS8-Gao: regulators of human RGS8-Galphao interaction; P09471; multiplexed bead flow cytometry, RGS8-Galphao binding; actives lie on both sides; response (percent of control binding), % at 10 µM; 220,000 tested, 0.34% active; in the data active = response below about 60% or above about 140%; inactive = in between;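 also: Galphao activated as the GDP aluminium fluoride complex binding bead-coupled RGS8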
RGS16-Gao HTS: RGS16-Galphao interaction regulator (human) | binding response (% of control), % at 10 µM | bead-based flow cytometry RGS16-Galphao binding, fluorescence; actives lie on both sides | 220,000 tested, 0.38% active | O15492+P09471;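 also: Galphao activated by GDP with aluminum fluoride before binding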
Target sequence (O15492 whole entry, looked up): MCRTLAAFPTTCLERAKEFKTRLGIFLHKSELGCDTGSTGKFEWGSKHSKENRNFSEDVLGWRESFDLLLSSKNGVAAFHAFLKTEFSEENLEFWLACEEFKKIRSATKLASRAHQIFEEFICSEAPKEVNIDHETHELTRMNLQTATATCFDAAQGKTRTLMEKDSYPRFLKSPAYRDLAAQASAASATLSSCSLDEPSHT
Target sequence (P09471 whole entry, looked up): as the sequence (P09471 whole entry, looked up) above
RGS4-Gao HTS: regulators of human RGS4-Galphao interaction; AID 1504; 1,600 tested, 99% active; shares compounds with RGS16-Gao HTS; RGS4–Galpha-o binding response, % at 10 µM; multiplexed bead flow cytometry, RGS–Galpha-o binding;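 also: fluorescently labeled Galpha-o bound to GDP with aluminium fluoride binding biotinylated RGS beads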
Biotin-avidin: biotin-avidin bead binding disruption counter-screen; shares compounds with RGS16-Gao HTS; streptavidin beads, fluorescein-biotin binding, flow cytometry; inhibition, % at 10 µM; 1,700 tested, under 10 active; AID 1783;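 active = inhibition above 50%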;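 also: median green fluorescence of gated singlet beads compared with DMSO control wells; 0% = DMSO wells and 100% = complete loss of bead fluorescence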
RGS8-Gao single: confirmation of regulators of human RGS8-Galphao interaction; 1,700 tested, 3% active; AID 1836; binding response (% of control), % at 10 µM; shares compounds with RGS16-Gao HTS; bead-based flow cytometry RGS8-Galphao binding, fluorescence; actives lie on both sides; in the data active = binding response below about 72% or above about 130%; inactive = in between;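 also: Galphao activated as GDP AlF4 complex before binding bead RGS8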
RGS7-Gao confirm: RGS7-Galphao interaction regulation, single point confirmation. shares compounds with RGS16-Gao HTS. response (percent of control binding), % at 10 µM. AID 1837. 1,700 tested, 7.8% active. bead-based flow cytometry RGS7-Galphao binding; actives lie on both sides; in the data active = response below about 75% or above about 130%; inactive = in between;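 also: fluorescent Galphao activated with GDP and aluminum fluoride binding bead-coupled RGS7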
RGS16-Gao single: confirmation of regulators of human RGS16-Galphao interaction; shares compounds with RGS16-Gao HTS; bead-based flow cytometry, RGS16-Galphao binding; actives lie on both sides; response (% of control binding), % at 10 µM; 1,700 tested, 4% active; AID 1838; in the data active = response below about 74% or above about 130%; inactive = in between;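 also: Galphao activated as the GDP aluminium fluoride complex binding bead-coupled RGS16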
RGS4-Gao single: confirmation of regulators of human RGS4-Galphao interaction; shares compounds with RGS16-Gao HTS; RGS4-Galphao binding, multiplexed bead flow cytometry; actives lie on both sides; binding response (% of control), % at 10 µM; 1,700 tested, 4% active; AID 1840; in the data active = binding response below about 74% or above about 130%; inactive = in between
RGS19-Gao conf: confirmation of regulators of human RGS19-Galphao interaction; shares compounds with RGS16-Gao HTS; bead-based flow cytometry RGS19-Galphao binding; actives lie on both sides; response (percent of control binding), % at 10 µM; 1,700 tested, 5% active; in the data active = response below about 50% or above about 160%; inactive = in between;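 also: 100% = no compound control and 0% = blank background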
An asterisk follows results filed as active; u = inconclusive; x = not tested or not shown; [ ] = dose if it differs, or a comment. In the library only some 1.2% were active in any assay of this set; here they are far more common. Unless noted, no rule for the calls is given here.

SMILES | GSH fluor | Avidin fluor | RGS7-Gao reg | RGS4-Gao reg | RGS8-Gao | RGS16-Gao HTS | Biotin-avidin | RGS8-Gao single | RGS7-Gao confirm | RGS16-Gao single | RGS4-Gao single | RGS19-Gao conf | others
Cc1ccc(NC(=O)c2ccc(OCc3c(C)noc3C)cc2)cc1 | x | 1 | u | 23* | 53* | 27 | 0 | 101 | 106 | 106 | 106 | 104
C/C(=N\NC(=O)Cc1cccn1C)c1cccc2ccccc12 | 16 | 5 | 76 | 91 | 77 | 76 | x | x | x | x | x | x
COc1cccc(NC(=O)CSc2nc3c(oc4ccccc43)c(=O)[nH]2)c1 | 4 | 13 | 98 | 98 | 100 | 96 | x | x | x | x | x | x
Cc1cc(C(=O)OCC(=O)NC2CCCCC2)c(C)o1 | 23 | 26 | 100 | 99 | 101 | 101 | x | x | x | x | x | x
CCCOC(=O)c1ccc(NC(=O)c2ccccc2OC)cc1 | 70 | 13 | 103 | 104 | 99 | 103 | x | x | x | x | x | x
CCN(CC)c1ccc(N2C(=O)/C(=C\c3cccs3)SC2=S)cc1 | 27 | x | x | x | x | x | 1 | 95 | 90 | 93 | 93 | 109
CCC(Oc1ccccc1)C(=O)N(Cc1ccccc1)c1ccccn1 (stereo unspecified) | 24 | 10 | 90 | 93 | 97 | 100 | x | x | x | x | x | x
O=C(COC(=O)/C=C/c1cccs1)Nc1ccccc1Cl | 8 | 22 | 100 | 98 | 100 | 101 | x | x | x | x | x | x
CC(=O)NNC(=O)c1csc(-c2csc(C)n2)n1 | x | 14 | u | 103 | 100 | 97 | x | x | x | x | x | x
COc1ccc(-n2nc(C(C)=O)c(=O)[nH]c2=O)cc1 | 12 | 11 | 100 | 100 | 102 | 99 | x | x | x | x | x | x
CN(c1ccccc1)S(=O)(=O)c1cc(C(=O)OCC(N)=O)ccc1Cl | 11 | 14 | u | 104 | 102 | 104 | x | x | x | x | x | x
CCOc1ncccc1C(=O)OCC(=O)c1cccc(Br)c1 | 16 | 7 | u | 73 | 87 | 69 | x | x | x | x | x | x
COc1ccc(C(NC(C)=O)c2ccc3cccnc3c2O)c(OC)c1 (stereo unspecified) | 13 | 7 | 56 | 55 | 47* | 15 | 2 | 98 | 93 | 98 | 97 | 86 | RGS4-Gao HTS=55*
Cc1[nH]n(-c2ccccc2)c(=O)c1/C=N/Nc1nncc(-c2ccccc2)n1 | 17 | x | x | x | x | x | 1 | 95 | 89 | 91 | 93 | 59
O=C1CC(c2ccccc2)=Nc2ccccc2N1 | 37 | 13 | 100 | 103 | 101 | 97 | x | x | x | x | x | x
COc1ccc(/C=C2\SC(=NCc3ccccc3)N(Cc3ccccc3)C2=O)cc1OC | 32 | 6 | 121 | 123 | 117 | 122 | x | x | x | x | x | x
S=C(Nc1ccc2c(c1)OCO2)Nc1ccc2c(c1)OCO2 | 22 | 10 | 159*[activator] | 142 | 141*[activator] | 146 | 0 | 100 | 103 | 99 | 102 | 92 | RGS4-Gao HTS=142*
C[C@H](NC(=O)Nc1cccc(Br)c1)C(=O)O | x | 8 | u | 102 | 99 | 99 | x | x | x | x | x | x
CC(C)(C)c1ccc(NC(=O)Nc2ccc3ccccc3n2)cc1 | x | 7 | u | 96 | 94 | 96 | x | x | x | x | x | x
O=C(c1ccccc1)c1c2c(cc3sc4ccccc4[n+]13)-c1cccc3cccc-2c13 | 2 | 5 | 199*[activator] | 141 | 115 | 93 | 0 | 104 | 116 | 106 | 123 | 96 | RGS4-Gao HTS=141*
N#Cc1ccccc1S(=O)(=O)Nc1ccc2c(c1)C(=O)OC2 | x | 7 | u | 97 | 97 | 95 | x | x | x | x | x | x
COc1ccc(C(=O)CCC(=O)Nc2cccnc2)cc1 | 9 | 0 | 2.6* | 0.8* | 6.2* | -5.4* | -1 | 101 | 98 | 102 | 99 | 101
Cc1ccc(C(=O)NNC(=O)c2ccc(C)cc2)cc1 | 11 | 25 | 109 | 104 | 106 | 111 | x | x | x | x | x | x
OC(COc1ccc(Br)cc1)CN1CCOCC1 (stereo unspecified) | 41 | x | x | x | x | x | 3 | 104 | 101 | 108 | 101 | 101
CCOC(=O)c1ccc(NCn2c(=O)oc3ccccc32)cc1 | 22 | 10 | 92 | 97 | 88 | -14* | -2 | 100 | 99 | 97 | 102 | 102 | RGS4-Gao HTS=97*
SMILES | GSH fluor | Avidin fluor | RGS7-Gao reg | RGS4-Gao reg | RGS8-Gao | RGS16-Gao HTS | Biotin-avidin | RGS8-Gao single | RGS7-Gao confirm | RGS16-Gao single | RGS4-Gao single | RGS19-Gao conf | others
CN(C)C(=O)CSc1nnc(-c2ccc(F)cc2)c2ccccc12 | x | 1 | u | 28* | 51* | 31 | -1 | 105 | 111 | 106 | 108 | 97
CCOC(=O)CSc1nc2ccccc2c(=O)n1CC1CCCO1 (stereo unspecified) | 15 | 4 | 72 | 71 | 57* | 7 | 0 | 101 | 100 | 100 | 101 | 95 | RGS4-Gao HTS=71*
CCOc1ccc(NS(=O)(=O)c2ccc3ncsc3c2)cc1 | 15 | 8 | 152*[activator] | 146 | 134 | 143 | 1 | 100 | 97 | 98 | 100 | 111 | RGS4-Gao HTS=146*
CC(C)OCCCNC(=O)NC(=O)c1ccc(Cl)cc1 | 17 | 9 | 98 | 101 | 98 | 104 | x | x | x | x | x | x
CCCNC(=O)C(NS(=O)(=O)c1cccc2nsnc12)c1ccccc1 (stereo unspecified) | 15 | 8 | 103 | 102 | 102 | 106 | x | x | x | x | x | x
O=C(C1=C(O)C(=O)N(c2ccccc2)C1c1ccc([N+](=O)[O-])cc1)c1cccs1 (stereo unspecified) | 13 | 7 | 97 | 102 | 100 | 103 | x | x | x | x | x | x
CCOC(=O)c1c(NC(=O)C2CCCO2)sc(C(N)=O)c1C (stereo unspecified) | 4 | 15 | 113 | 111 | 133 | 295*[activator] | -1 | 100 | 88 | 100 | 93 | 93 | RGS4-Gao HTS=111*
